Pf growth 48h: Primary qHTS for delayed death inhibitors of the malarial parasite plastid, 48 hour incubation; actives 5.9% (n = 310,000); Potency, µM (highest dose often 28.7 µM), usual class: inhibitors; AID 504832, 2011; P. falciparum luciferase growth in erythrocytes, 48 h
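Luciferase-expressing parasites in RBCs, 2% Hct / 0.1% parasitemia final; RPMI 1640 + 0.5% Albumax; 37 C, 5% CO2, one generation; luminescence read-out, lower signal = inhibition.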
NS1 inh: qHTS Assay for Inhibitors of Influenza NS1 Protein Function; Potency, µM (highest dose often 46.1 µM); actives 0.4% (n = 270,000); calls by dose curve; further: actives are rising curves; nearly all actives have a fitted effect of over 50% in size
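S. cerevisiae expressing influenza A NS1, grown in glucose, washed, then diluted 1:100 into pH 6.0 -URA galactose medium with 23 nl compound. Growth recovery read as OD600; NS1-free strain serves as control.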
SARS PLpro yeast: qHTS of Yeast-based Assay for SARS-CoV PLP; S. cerevisiae expressing SARS-CoV PLpro, growth rescue; Potency, µM (titrated, usually from 32.9 µM), hits mostly activators; actives 0.19% (n = 330,000); calls by dose curve; further: nearly all actives have a fitted effect of over 55% in size
Pf growth 96h: Primary qHTS for delayed death inhibitors of the malarial parasite plastid, 96 hour incubation; P. falciparum luciferase reporter growth, 96 h; actives 6.9% (n = 320,000); Potency, µM (titrated, usually from 28.7 µM), hits mostly inhibitors
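Erythrocytes infected with luciferase-expressing P. falciparum were dispensed at 2% hematocrit and 0.05% parasitemia (final), then incubated with compounds 96 hours at 37 C in 5% CO2. Luminescence after detection reagent addition reported growth.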
RE007 growth inh: qHTS Assay for Inhibitors of the HIV-1 protein Vpr; S. pombe RE007 Vpr strain, BacTiter-Glo ATP luminescence, 24 h; Potency, µM (series often up to 92.2 µM), most hits filed as inhibitors; actives 0.21% (n = 360,000); AID 651644, 2012; active means well fitted falling curve with a large enough effect; inconclusive means small, poorly fitted or top-dose-only effect; inactive means no such curve, though single readings can be large or run the other way; further: nearly all actives have a fitted effect of over 50% in size
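Fission yeast strain RE007, carrying one chromosomally integrated HIV-1 vpr copy, was seeded at OD 0.01 in PMG+AL medium with 23 nL pinned compound. After 24 h at 30 °C and 99% humidity, viability was read by BacTiter-Glo luminescence.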
Of the large screens only hits and unclear results are named; the others gave an inactive call. In the library only some 9.5% were active in any assay of this set; here they are far more common. Unless noted, the call rests on the fitted dose curve; in most records, active means well fitted inhibition curve with a large enough effect; inconclusive means small, poorly fitted or top-dose-only effect, or another doubt; inactive means no such curve, though single readings can be large or run the other way.

O=C(c1cc2cc(Br)ccc2[nH]1)N1CCc2ccccc21	Pf growth 48h inconclusive, Pf growth 96h 1.47µM
O=C1S/C(=C/c2ccc(N3CCOCC3)o2)C(=O)N1Cc1ccc(F)cc1	Pf growth 48h inconclusive, Pf growth 96h inconclusive
Cc1cc(S(=O)(=O)NCC(c2ccc3c(c2)OCO3)N2CCOCC2)ccc1F (configuration not stated)	Pf growth 48h inconclusive, Pf growth 96h 15µM (no result: NS1 inh)
CN(CC(=O)Nc1cccc(F)c1)C(=O)c1cc(S(=O)(=O)N(C)C)ccc1N1CCCC1	none
CC(C)(C)c1cc(C(=O)NN)n(Cc2ccc(F)cc2)n1	Pf growth 48h inconclusive, NS1 inh inconclusive, Pf growth 96h inconclusive
COC(=O)CC1C(=O)NCCN1C(=O)CSc1nnnn1-c1ccc(Cl)cc1 (configuration not stated)	none (no result: NS1 inh)
COc1ccc(C(c2nnnn2Cc2ccccc2)N2CCN(C(=O)c3ccco3)CC2)cc1OC (configuration not stated)	Pf growth 48h inconclusive, Pf growth 96h 3.7µM
CCc1nc(NCCCn2ccnc2)c2oc3ccccc3c2n1	Pf growth 48h inconclusive, Pf growth 96h 13µM
CCn1nc(C)c(CN2CCC(n3nccc3NC(=O)CCCc3ccccc3)CC2)c1C	none
CC(C)=CCN1CCN(CCC2=C(C)CCCC2(C)C)CC1CCO (configuration not stated)	Pf growth 48h 13µM
COCCn1nnnc1C(C(C)C)N1CCOCC1 (configuration not stated)	Pf growth 96h 8.28µM
COCCN1C[C@@H](CO)O[C@@H](n2cnc3c(NCC(C)C)ncnc32)C1	none (no result: Pf growth 48h, NS1 inh, SARS PLpro yeast, Pf growth 96h)
CCCNC(=O)c1ccc(N2CCC3(CC2)CC(c2ccccc2)=NO3)c(NC(=O)c2ccc(Br)cc2)c1	Pf growth 48h inconclusive, Pf growth 96h 1.9µM
COc1ccc(-c2csc(NC(=O)CSCc3c(C)noc3C)n2)c(OC)c1	Pf growth 48h inconclusive, Pf growth 96h 10.4µM (no result: NS1 inh)
O=C(CN1CCN(S(=O)(=O)c2ccc(Cl)cc2)CC1)NC1CC1	none
CCC(=O)N1Cc2cc(C(=O)Nc3nccs3)nc(-c3cccc(-c4ccccc4OC)c3)c2[C@@H]1CCO	none (no result: Pf growth 48h, NS1 inh, SARS PLpro yeast, Pf growth 96h)
CN(C)S(=O)(=O)Nc1ccccc1F	Pf growth 96h inconclusive
O=C(O)c1cc(=O)c2ccc(Cl)cc2[nH]1	none (no result: Pf growth 48h, SARS PLpro yeast, Pf growth 96h, RE007 growth inh)

Screens: PubChem, National Center for Advancing Translational Sciences (NCATS)
